# Unmarked numbers belong to inactive results.
# Experiments:
# Test in all cases: log2 ratio of Biotin-Ahx-Ub-VS probe labelling (fragment/DMSO); higher = less target engagement (more negative = stronger competition), active = hit call of the paper (q ≤ 0.05, log2 ratio ≤ -1)
# Conditions in all cases: compound concentration: 200 uM; treatment time: 3 h
# OTUD6B = biological target: T1, OTUD6B (UniProt Q8N6M0)
# T1 sequence (whole entry): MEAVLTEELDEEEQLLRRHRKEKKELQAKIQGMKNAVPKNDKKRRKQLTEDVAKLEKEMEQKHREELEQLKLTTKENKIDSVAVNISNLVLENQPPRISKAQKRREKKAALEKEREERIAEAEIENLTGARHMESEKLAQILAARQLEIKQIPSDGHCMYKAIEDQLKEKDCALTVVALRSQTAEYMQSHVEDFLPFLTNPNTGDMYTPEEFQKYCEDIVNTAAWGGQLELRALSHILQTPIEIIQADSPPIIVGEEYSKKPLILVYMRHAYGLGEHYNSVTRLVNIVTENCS
# In short: (§1)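 Labelled DUBs from HEK293T lysate were NeutrAvidin-enriched, digested with LysC and trypsin, and run by diaPASEF LC-MS/MS. Before that, each 495 µg sample in Tris/CHAPS/IGEPAL buffer with protease inhibitors was treated in triplicate with fragment at 200 µM or vehicle for 3 h, then with Biotin-Ahx-Ub-VS at 0.5 µM final for 1 h. Values are average log2 ratios of fragment over vehicle by unpaired t-test, based on global-median-normalised Spectronaut label-free quantities from proteins with ≥2 unique peptides.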
# OTUD7B = biological target: T2, OTUD7B (UniProt Q6GQQ9)
# T2 sequence (whole entry): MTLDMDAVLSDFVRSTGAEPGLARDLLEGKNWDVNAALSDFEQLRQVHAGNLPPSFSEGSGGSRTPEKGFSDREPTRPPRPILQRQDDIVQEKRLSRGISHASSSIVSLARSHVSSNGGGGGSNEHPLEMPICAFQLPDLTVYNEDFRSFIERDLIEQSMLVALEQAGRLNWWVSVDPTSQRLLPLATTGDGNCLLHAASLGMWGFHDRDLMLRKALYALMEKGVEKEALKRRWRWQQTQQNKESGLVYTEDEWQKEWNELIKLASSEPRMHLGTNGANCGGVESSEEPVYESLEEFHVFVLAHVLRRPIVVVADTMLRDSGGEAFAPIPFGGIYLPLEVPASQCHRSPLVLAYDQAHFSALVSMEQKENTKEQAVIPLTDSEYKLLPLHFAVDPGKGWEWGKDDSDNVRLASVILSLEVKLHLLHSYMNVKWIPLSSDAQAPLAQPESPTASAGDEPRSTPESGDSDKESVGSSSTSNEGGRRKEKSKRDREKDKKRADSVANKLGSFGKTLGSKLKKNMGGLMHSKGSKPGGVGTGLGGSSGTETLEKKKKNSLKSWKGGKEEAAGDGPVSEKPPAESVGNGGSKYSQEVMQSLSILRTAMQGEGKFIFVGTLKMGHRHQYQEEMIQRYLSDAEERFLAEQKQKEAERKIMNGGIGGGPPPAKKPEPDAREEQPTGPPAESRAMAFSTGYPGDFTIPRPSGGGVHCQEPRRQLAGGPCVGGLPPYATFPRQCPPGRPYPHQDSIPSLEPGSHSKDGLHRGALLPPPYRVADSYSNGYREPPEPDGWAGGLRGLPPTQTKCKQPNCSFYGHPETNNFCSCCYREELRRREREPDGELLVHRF
# In short: as §1
# PRPF8 = PRPF8 (UniProt Q6P2Q9)
# In short: as §1
# PSMD7 = biological target: T3, PSMD7 (UniProt P51665)
# T3 sequence (whole entry): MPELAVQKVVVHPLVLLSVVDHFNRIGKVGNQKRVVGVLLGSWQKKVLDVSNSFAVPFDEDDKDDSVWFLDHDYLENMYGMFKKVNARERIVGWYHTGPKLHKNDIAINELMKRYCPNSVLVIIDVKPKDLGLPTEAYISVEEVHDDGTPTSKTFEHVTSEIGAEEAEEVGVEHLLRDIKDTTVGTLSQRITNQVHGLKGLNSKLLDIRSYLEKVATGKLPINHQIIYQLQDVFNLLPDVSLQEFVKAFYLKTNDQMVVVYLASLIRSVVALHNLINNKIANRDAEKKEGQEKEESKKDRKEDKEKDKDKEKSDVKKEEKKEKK
# In short: as §1
# UCHL1 = UCHL1 (UniProt P09936)
# UCHL1, sequence (P09936 whole entry, looked up): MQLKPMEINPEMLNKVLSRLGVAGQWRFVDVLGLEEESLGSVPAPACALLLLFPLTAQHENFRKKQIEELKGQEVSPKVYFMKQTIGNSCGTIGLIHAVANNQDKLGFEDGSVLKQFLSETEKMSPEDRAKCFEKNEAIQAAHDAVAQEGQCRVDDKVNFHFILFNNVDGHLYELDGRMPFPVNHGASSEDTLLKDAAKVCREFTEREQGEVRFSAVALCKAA
# In short: as §1
# UCHL3 = biological target: T4, UCHL3 (UniProt P15374)
# T4 sequence (whole entry): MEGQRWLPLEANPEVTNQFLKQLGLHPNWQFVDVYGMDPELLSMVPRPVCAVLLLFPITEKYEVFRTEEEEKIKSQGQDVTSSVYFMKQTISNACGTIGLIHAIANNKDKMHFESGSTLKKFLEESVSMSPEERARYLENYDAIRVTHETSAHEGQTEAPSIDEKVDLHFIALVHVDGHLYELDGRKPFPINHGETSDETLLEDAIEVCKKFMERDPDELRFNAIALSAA
# In short: as §1
# UCHL5 = biological target: T5, UCHL5 (UniProt Q9Y5K5)
# T5 sequence (whole entry): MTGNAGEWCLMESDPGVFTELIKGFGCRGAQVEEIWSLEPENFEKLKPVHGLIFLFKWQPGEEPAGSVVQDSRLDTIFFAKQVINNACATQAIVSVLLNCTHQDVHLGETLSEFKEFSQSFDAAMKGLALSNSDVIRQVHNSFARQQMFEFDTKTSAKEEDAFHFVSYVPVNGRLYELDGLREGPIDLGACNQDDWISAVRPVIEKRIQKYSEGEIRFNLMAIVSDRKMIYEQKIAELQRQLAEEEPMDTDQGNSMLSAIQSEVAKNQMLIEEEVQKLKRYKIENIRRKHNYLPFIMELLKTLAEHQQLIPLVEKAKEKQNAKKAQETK
# In short: as §1
# USP10 = USP10 (UniProt Q14694)
# USP10, sequence (Q14694 whole entry): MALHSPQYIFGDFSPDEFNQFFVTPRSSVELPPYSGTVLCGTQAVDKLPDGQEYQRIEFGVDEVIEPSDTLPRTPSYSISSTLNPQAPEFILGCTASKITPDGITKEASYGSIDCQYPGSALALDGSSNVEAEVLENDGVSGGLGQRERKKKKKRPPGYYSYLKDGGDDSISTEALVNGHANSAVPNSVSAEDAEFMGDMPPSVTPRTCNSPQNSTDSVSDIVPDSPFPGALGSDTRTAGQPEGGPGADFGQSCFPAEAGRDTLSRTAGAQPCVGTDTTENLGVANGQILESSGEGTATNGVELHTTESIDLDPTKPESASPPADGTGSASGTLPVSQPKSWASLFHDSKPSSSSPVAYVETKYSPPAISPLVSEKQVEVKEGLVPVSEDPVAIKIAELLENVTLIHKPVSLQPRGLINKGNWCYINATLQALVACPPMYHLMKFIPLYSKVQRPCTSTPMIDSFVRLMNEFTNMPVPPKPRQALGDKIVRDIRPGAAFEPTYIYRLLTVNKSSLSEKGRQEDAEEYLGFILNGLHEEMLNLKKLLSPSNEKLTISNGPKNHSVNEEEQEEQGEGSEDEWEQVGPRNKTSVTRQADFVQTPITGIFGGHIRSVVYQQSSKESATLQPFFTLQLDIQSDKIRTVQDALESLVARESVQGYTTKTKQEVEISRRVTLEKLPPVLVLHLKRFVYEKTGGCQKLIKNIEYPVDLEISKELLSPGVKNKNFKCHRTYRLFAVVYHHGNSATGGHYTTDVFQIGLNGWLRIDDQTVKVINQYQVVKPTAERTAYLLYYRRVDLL
# In short: as §1
# USP15 = biological target: T6, USP15 (UniProt Q9Y4E8)
# T6 sequence (whole entry): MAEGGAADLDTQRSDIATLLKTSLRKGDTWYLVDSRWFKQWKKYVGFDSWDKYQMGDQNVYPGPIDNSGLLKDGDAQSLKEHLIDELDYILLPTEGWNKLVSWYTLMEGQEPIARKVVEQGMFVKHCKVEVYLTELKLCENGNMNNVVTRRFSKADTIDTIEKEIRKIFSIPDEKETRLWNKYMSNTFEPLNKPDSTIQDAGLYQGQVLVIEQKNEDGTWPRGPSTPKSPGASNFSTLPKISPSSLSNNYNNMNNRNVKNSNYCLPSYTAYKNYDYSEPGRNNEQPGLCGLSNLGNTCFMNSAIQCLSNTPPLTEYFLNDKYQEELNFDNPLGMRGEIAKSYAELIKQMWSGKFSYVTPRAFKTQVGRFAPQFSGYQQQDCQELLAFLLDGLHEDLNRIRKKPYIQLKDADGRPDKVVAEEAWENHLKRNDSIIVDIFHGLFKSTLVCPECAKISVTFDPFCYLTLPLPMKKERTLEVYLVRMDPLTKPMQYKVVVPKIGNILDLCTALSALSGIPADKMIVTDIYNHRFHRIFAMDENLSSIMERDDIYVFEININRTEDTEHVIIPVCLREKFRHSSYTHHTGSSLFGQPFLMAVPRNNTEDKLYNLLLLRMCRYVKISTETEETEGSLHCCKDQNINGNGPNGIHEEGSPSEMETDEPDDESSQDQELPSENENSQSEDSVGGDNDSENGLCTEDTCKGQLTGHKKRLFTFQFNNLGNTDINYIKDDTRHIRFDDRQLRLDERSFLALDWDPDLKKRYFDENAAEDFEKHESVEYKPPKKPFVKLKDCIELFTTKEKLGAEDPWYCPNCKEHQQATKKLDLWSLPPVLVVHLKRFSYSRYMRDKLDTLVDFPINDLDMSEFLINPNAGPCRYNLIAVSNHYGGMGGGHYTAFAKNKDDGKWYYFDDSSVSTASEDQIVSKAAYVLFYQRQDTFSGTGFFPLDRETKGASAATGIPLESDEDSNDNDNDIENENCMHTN
# In short: as §1
smiles,measurement,setting,value
O=C(CCl)NCCC1=CCCCC1,log2 ratio of Biotin-Ahx-Ub-VS probe labelling,OTUD6B,-0.254
same,log2 ratio of Biotin-Ahx-Ub-VS probe labelling,OTUD7B,-0.269
same,log2 ratio of Biotin-Ahx-Ub-VS probe labelling,PRPF8,0.145
same,log2 ratio of Biotin-Ahx-Ub-VS probe labelling,PSMD7,0.0106
same,log2 ratio of Biotin-Ahx-Ub-VS probe labelling,UCHL1,-1.6 (active)
same,log2 ratio of Biotin-Ahx-Ub-VS probe labelling,UCHL3,0.284
same,log2 ratio of Biotin-Ahx-Ub-VS probe labelling,UCHL5,-0.111
same,log2 ratio of Biotin-Ahx-Ub-VS probe labelling,USP10,-0.0126
same,log2 ratio of Biotin-Ahx-Ub-VS probe labelling,USP15,-0.103

# Reference: the supplement of paper PMC11732987, “Enantioselective OTUD7B fragment discovery through chemoproteomics screening and high-throughput optimisation” (Communications Chemistry, 2025)
